Source: PubChem
KCNQ2 inh – blocks the rat KCNQ2 potassium channel. CHO-K1 KCNQ2, FluxOR thallium flux, 20 min; stronger effect = lower value. B-score at 10 µM. 310,000 compounds, 1.1% hits. AID 2156;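 active = fluorescence ratio B-score at most minus 3 library SDs, with starting brightness B-score within 2 library SDs, cut at about -5.5 in these data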
Target sequence (O88943 whole entry, looked up): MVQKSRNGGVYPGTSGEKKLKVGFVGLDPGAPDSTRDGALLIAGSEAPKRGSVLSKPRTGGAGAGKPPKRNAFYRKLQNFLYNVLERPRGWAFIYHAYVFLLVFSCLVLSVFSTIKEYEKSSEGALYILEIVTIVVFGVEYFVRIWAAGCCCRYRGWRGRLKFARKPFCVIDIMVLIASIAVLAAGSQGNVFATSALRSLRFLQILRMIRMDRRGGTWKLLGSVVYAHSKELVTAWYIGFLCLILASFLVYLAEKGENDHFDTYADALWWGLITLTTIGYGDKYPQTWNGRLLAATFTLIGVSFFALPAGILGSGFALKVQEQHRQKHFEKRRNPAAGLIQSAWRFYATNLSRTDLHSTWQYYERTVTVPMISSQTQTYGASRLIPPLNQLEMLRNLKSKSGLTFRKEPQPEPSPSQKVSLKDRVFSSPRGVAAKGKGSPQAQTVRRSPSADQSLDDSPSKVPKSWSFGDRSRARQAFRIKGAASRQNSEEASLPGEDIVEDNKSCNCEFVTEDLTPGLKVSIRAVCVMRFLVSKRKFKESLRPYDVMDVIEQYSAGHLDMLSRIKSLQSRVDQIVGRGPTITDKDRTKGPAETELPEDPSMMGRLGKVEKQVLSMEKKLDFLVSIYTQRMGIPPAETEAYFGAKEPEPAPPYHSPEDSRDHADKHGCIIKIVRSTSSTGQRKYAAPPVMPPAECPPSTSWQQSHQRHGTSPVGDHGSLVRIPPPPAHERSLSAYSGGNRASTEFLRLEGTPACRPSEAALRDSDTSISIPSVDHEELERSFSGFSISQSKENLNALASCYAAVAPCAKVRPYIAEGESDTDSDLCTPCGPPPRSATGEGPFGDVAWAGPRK
KCNQ2 pot – enhances the rat KCNQ2 potassium channel | CHO-K1 KCNQ2, FluxOR thallium flux fluorescence; stronger effect = higher value | B-score at 10 µM | 310,000 compounds, 0.54% hits | AID 2239;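 active = fluorescence ratio B-score at least 3 SD of library B-scores, with initial fluorescence B-score within 3 of them, cut at about 5.3 in these data; same plate scores as AID 2156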;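 note: B-score of peak minus minimum over baseline fluorescence ratio after K+ and Tl+ stimulus; positive B-score means potentiation of KCNQ2 with more thallium influx and brighter signal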
Hits are given with their value; . = inactive; / = no result given. A selection: hits, their analogues and other compounds. The true share with any hit is near 1.6%.

SMILES	KCNQ2 inh	KCNQ2 pot
CC(NC(=O)Cc1ccc(S(=O)(=O)N2CCOCC2)s1)c1ccc(Cl)cc1Cl (stereo not given)	.	.
CCCC(=O)N(CCN1CCOCC1)c1nc2c(F)cc(F)cc2s1	.	.
CCc1nc(SCC(=O)Nc2ccccc2OC)c2c(C)c(C)sc2n1	-5.8	.
CC1CCCCN1C(=O)CCn1c(=O)oc2ccccc21 (stereo not given)	.	/
CCN(CC)C(=O)Oc1ccc2ccccc2c1Br	.	/
COc1ccc(NC(=O)Cc2c(Sc3ccccc3)c3ccccc3n2C)cc1	-6.3	.
CCCCC(=O)Nc1ccc(C(=O)NCCN2CCOCC2)cc1	.	.
COCCNC(=O)CN1C(=O)c2cccc3cccc1c23	.	.
O=C(CN1C(=O)NC2(CCCC2)C1=O)N1CCN(S(=O)(=O)c2ccccc2[N+](=O)[O-])CC1	.	.
Cc1cc(Br)c(NC(=O)CCl)c(Br)c1	.	6
CCc1nc2ccccc2c(C(=O)OCC(=O)NC(=O)c2cccn2C)c1C	-5.6	.
Cn1c(CSc2ncccn2)nnc1SCC(=O)N1CCCCCC1	.	.
COc1cccc(NC(=O)N(C2CCCCC2)C(C)c2cccs2)c1 (stereo not given)	-5.66	.
C/C(=N\NC(=O)C1(C)NC(C)(C)Cc2ccccc21)c1ccccc1 (stereo not given)	.	.
Nc1cnccc1Oc1cccc(C(F)(F)F)c1	.	.
Cc1ccc2nc(C)c3c(c2c1)OC(C(C)(Cl)Br)C3 (stereo not given)	-5.7	.
COCCNC(=O)Cc1cn(C)c2ccccc12	.	.
COc1ccc(C(=O)/C=C/c2cccs2)c(OC(=O)N2CCOCC2)c1	.	.
Cc1cccc(C(=O)NC(=S)N2CCc3ccccc3C2)c1	.	8.4
COc1ccccc1NC(=O)C1=C(C)Nc2ncnn2C1c1ccccc1C (stereo not given)	.	.
Oc1c(CN2CCOCC2)cc(-c2ccccc2)cc1CN1CCOCC1	.	/
S=c1[nH]cnc2scc(-c3ccccc3)c12	.	11
CN(c1ccccc1)S(=O)(=O)c1cccc(C(=O)OCC(=O)NCc2ccco2)c1	.	.
COc1cccc(C2c3c(oc4ccc(Cl)cc4c3=O)C(=O)N2c2cc(C)on2)c1OC (stereo not given)	-7.19	.
COCCCN1CCN(C2Cc3ccccc3Sc3ccc(Cl)cc32)CC1 (stereo not given)	.	/
SMILES	KCNQ2 inh	KCNQ2 pot
CCn1c(=NC(=O)CSC(C)=O)sc2cc(F)ccc21	.	.
Oc1ccc(-c2nc3ccccn3c2NCc2ccco2)cc1	-5.8	.
Cc1cc(Br)c(NC(=O)CN(C)CCOc2ccccc2)c(Br)c1	.	/
OC1(c2ccc(Br)cc2)CN(c2ccccc2)C2=[N+]1CCS2 (stereo not given)	-6.02	.
CC(=O)Nc1ccc(S(=O)(=O)Nn2cnnc2)cc1	.	.
COc1cc(OC)c(NS(=O)(=O)c2cc(C(=O)OCC(=O)NCC3CCCO3)ccc2OC)cc1Cl (stereo not given)	.	/
O=C(CCN1Cc2ccccc2C1)c1ccc2c(c1)OCCO2	-5.9	.
O=C(Cc1nnc(NC(=O)Nc2ccccc2F)s1)NCc1ccccc1	.	.
O=C(CN(Cc1ccc(Br)cc1)S(=O)(=O)c1ccccc1)NCc1ccccn1	-6.5	.
CC1CCc2c(C(=O)N3CCN(S(=O)(=O)c4cccs4)CC3)csc2C1 (stereo not given)	.	/
CC1(C)CC(=O)C(C(C#Cc2ccccc2)C2=C(O)CC(C)(C)CC2=O)=C(O)C1	-5.66	.
Cc1ccc(C(=O)N2CCN(c3ccccc3Cl)CC2)cc1[N+](=O)[O-]	.	/
CCOC(=O)CSc1nc(CC)nc2ccccc12	.	.
COc1ccc(OC)c(C(=O)CSc2nccc(-c3ccc(Br)cc3)n2)c1	-6.4	.
CCn1cc(C(=O)NCc2ccc3c(c2)OCO3)c(=O)c2cc(F)c(N3CCN(C(=O)c4ccco4)CC3)cc21	.	/
Cc1cc(C)c(NC(=O)Nc2ccccc2)c(Cl)c1	.	5.3
CC1CCC(C(C)C)C(OC(=O)Cn2c(-c3ccc(Br)cc3)[n+](C)c3ccccc32)C1 (stereo not given)	-5.59	.
CC(=O)N(C(C)=O)c1nc(-c2ccccc2)cn1/N=C/c1cccc([N+](=O)[O-])c1	.	/
COc1ccc(C(=O)NCCN2C(=O)S/C(=C\c3cccnc3)C2=O)cc1[N+](=O)[O-]	.	.
Cc1nn(CCO)c2nc(-c3cccs3)cc(C(F)(F)F)c12	.	5.8
COCCNC(=O)CN1CCC(NC(=O)c2ccco2)CC1	.	/
Cc1nc2scc(-c3ccccc3)c2c(=O)n1/N=C/c1ccco1	-6.4	.
CC1CCc2c(sc3ncnc(SC(C)C(=O)NCC4CCCO4)c23)C1 (stereo not given)	.	.
COc1cccc(CN2CCN(C(=O)c3cc(-c4ccncc4)nc4ccc(C)cc34)CC2)c1	-5.86	.
COc1ccc(CC2(C)OC(c3ccc([N+](=O)[O-])cc3)=NN2C(C)=O)cc1 (stereo not given)	-6.22	.
O=C(Nc1ccc2c(c1)OCCO2)C1CC(O)CN1C(=O)Nc1ccccc1 (stereo not given)	.	.
O=C(NCC(c1ccco1)N1CCc2ccccc2C1)c1cccc(F)c1 (stereo not given)	-5.8	.
Nc1cccc(-c2cnc3ccccc3n2)c1	.	.
